Unmarked numbers belong to inactive results. Records with an inconclusive call do not appear. A call without a number means that no potency is given here. The source made the active and inactive calls. Unless noted, calls come from the whole dose curve; as a rule, active = well fitted curve in the direction sought with a large enough effect; inconclusive = small, poorly fitted or top-dose-only effect, or another doubt; inactive = no such curve, though single readings can be large; an effect the other way counts as inactive or inconclusive.
Experiments:
[1] = biological target: Cytochrome P450 1A2 (Homo sapiens) (UniProt P05177); assay: p450-cyp1a2 (AID 410; calls by dose curve; note: potency is the fitted concentration of half-maximal effect)
Cytochrome P450 1A2 (Homo sapiens), sequence (P05177 whole entry, looked up): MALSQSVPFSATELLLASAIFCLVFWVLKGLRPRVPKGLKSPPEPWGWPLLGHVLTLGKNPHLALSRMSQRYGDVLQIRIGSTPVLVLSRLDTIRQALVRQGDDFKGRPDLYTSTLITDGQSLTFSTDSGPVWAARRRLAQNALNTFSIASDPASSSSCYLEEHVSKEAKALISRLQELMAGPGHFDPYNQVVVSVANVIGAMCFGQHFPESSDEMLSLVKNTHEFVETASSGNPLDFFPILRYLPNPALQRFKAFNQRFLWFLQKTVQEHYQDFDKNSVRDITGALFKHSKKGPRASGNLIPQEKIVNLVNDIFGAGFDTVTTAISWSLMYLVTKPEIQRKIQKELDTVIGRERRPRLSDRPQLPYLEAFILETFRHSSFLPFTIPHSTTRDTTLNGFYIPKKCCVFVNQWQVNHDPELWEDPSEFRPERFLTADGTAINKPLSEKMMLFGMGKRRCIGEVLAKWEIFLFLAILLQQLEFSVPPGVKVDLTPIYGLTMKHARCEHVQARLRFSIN
In short: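 Luminescent demethylation readout: Luciferin-ME (100uM, equal to Km) turned over by 20nM CYP1A2 for 60 min at room temperature after NADPH regeneration addition, following 10 min compound preincubation. Normalization used 57 uM furafylline as full inhibition.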

[2] = biological target: Glucocorticoid receptor (Homo sapiens) (UniProt P04150); assay: GR-GFP Redistribution (AID 450;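 active = compounds whose dose series gives a full or clear partial fitted curve of increased nuclear translocation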; note: potency is the fitted concentration of half-maximal effect); conditions: U2OS GR-GFP nuclear translocation, laser cytometry, 2 h
Glucocorticoid receptor (Homo sapiens), sequence (P04150 whole entry, looked up, the tested form may be a part): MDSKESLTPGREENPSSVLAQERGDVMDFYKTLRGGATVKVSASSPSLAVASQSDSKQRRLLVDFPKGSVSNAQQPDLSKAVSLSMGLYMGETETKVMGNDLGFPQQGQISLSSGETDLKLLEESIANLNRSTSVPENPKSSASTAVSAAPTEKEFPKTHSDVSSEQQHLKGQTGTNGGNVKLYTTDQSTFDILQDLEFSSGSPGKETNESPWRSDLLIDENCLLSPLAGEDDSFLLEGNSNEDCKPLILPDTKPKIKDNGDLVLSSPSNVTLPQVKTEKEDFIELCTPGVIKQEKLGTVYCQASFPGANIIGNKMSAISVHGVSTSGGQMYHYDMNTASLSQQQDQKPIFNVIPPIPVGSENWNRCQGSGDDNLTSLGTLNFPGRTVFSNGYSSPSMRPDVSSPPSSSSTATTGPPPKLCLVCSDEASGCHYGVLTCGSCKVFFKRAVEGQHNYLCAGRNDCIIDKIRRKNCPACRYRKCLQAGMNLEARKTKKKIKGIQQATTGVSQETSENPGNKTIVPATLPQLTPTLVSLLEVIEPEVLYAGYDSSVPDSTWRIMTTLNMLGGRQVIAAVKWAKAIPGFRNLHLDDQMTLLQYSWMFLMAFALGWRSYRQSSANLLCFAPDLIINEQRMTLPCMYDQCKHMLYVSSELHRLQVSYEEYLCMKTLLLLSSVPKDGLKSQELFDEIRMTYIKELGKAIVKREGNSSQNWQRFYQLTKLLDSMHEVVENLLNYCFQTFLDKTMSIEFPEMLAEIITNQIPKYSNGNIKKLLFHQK

[3] = biological target: Glucocorticoid receptor (Homo sapiens) (UniProt P04150); assay: GR-EFC Redistribution (AID 451; calls by dose curve; note: potency is the fitted concentration of half-maximal effect); conditions: CHO-K1 GR-EFC translocation, beta-gal luminescence, 2 h
In short: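 CHO-K1 cells expressing nuclear EA and GR-ED fragments of b-gal; compounds titrated up to 46 uM final, 2 h at 37 C. GR nuclear translocation read as complemented b-gal luminescence after 1 h RT detection.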

[4] = biological target: 3',5'-cyclic-AMP phosphodiesterase 4B (Homo sapiens) (UniProt Q07343); assay: qHTS Assay for Inhibitors of PDE-IV (AID 607; active = well fitted activation curve with a large enough effect in the main read-out, with a control signal flat, not every such curve was filed as active)
3',5'-cyclic-AMP phosphodiesterase 4B (Homo sapiens), sequence (Q07343 whole entry, looked up): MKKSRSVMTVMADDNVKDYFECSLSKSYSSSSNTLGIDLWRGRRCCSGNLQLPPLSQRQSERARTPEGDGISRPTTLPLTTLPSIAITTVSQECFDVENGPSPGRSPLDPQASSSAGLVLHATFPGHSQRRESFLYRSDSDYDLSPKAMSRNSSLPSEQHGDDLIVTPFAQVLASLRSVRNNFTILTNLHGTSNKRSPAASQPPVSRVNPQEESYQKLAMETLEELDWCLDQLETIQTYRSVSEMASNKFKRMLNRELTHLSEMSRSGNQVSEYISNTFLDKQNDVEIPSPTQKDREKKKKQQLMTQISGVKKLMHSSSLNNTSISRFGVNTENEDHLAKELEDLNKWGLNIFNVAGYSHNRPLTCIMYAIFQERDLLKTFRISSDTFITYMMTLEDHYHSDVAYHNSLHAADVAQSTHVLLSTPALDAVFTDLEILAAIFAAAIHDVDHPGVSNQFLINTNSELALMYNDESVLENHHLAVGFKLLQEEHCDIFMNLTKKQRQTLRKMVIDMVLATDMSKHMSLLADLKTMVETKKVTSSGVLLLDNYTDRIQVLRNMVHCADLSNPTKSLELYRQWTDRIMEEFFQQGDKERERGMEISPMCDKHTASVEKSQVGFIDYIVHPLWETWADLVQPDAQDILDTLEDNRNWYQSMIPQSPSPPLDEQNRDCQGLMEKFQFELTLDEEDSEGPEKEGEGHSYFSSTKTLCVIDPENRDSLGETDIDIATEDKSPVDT
In short: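 ACTOne HEK293 cells carry a modified cAMP-gated CNG channel and express endogenous PDE4; plated 1000 cells/well, compounds up to 22.9 uM final. Membrane-potential dye fluorescence (ex 535/em 590) was read; parental cells received 10 uM forskolin + 100 uM RO 20-1724.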

[5] = biological target: Cytochrome P450 3A4 (Homo sapiens) (UniProt P08684); assay: qHTS Assay for Activators of Cytochrome P450 3A4 (AID 885); note: nearly all actives have a fitted effect of over 65% in size
Cytochrome P450 3A4 (Homo sapiens), sequence (P08684 whole entry, looked up): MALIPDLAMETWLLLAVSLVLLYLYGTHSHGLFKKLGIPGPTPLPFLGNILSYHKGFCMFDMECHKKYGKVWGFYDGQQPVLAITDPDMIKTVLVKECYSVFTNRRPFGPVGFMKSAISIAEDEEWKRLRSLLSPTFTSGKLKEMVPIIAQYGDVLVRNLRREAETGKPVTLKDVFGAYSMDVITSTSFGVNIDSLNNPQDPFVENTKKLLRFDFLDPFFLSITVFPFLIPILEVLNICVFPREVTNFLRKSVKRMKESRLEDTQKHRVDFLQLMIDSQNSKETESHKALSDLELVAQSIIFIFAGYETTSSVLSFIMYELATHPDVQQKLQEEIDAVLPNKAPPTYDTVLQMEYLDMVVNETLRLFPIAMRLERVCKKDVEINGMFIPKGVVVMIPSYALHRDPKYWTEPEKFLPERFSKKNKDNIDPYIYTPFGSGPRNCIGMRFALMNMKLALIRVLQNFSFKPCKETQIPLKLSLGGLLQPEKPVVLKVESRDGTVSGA
In short: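 CYP3A4 activity: Luciferin-PPXE O-dealkylation, 25uM substrate, 200mM KPO4, RT throughout. Read-out is luciferase luminescence; higher values reflect activation.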

[6] = biological target: Ubiquitin carboxyl-terminal hydrolase 1 (Homo sapiens) (UniProt O94782); assay: Inhibitors of USP1/UAF1: Pilot qHTS (AID 504865);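 note: rhodamine fluorescence freed from ubiquitin-rhodamine substrate followed over time; top concentration of the series differs between compounds; nearly all actives have a fitted effect of over 35% in size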
Ubiquitin carboxyl-terminal hydrolase 1 (Homo sapiens), sequence (O94782 whole entry, looked up): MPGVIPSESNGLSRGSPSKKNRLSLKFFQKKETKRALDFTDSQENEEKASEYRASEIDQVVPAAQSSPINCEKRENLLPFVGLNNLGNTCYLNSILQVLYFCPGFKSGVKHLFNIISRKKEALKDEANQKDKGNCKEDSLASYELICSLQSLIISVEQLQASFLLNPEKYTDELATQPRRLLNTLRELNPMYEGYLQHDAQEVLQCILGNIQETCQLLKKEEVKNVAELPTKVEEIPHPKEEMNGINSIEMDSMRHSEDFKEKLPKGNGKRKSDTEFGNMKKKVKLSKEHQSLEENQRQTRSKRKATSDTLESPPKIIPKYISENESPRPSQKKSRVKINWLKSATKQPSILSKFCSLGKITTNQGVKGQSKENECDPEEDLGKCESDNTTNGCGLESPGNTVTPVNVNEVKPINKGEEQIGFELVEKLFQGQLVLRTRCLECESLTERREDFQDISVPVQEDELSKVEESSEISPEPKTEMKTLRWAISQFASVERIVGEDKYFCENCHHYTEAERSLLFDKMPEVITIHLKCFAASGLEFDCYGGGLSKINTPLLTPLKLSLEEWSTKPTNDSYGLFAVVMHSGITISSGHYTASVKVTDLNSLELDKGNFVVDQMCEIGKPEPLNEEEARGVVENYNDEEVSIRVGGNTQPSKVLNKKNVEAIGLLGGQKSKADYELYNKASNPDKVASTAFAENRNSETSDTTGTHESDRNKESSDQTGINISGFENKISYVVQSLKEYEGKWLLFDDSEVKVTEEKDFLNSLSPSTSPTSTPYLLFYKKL
In short: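 In 50mM HEPES pH 7.8 containing 0.5mM EDTA, 1mM TCEP, 0.1 mg/ml BSA and 0.01% Tween-20, 1nM USP1/UAF1 is exposed to compound for 15 min, then Ub-Rho (150nM final) is added and fluorescence is read over time.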

[7] = biological target: DNA dC->dU-editing enzyme APOBEC-3G (Homo sapiens) (UniProt Q9HC16); assay: qHTS for inhibitors of Vif-A3G interactions: Validation (AID 588379)
DNA dC->dU-editing enzyme APOBEC-3G (Homo sapiens), sequence (Q9HC16 whole entry, looked up): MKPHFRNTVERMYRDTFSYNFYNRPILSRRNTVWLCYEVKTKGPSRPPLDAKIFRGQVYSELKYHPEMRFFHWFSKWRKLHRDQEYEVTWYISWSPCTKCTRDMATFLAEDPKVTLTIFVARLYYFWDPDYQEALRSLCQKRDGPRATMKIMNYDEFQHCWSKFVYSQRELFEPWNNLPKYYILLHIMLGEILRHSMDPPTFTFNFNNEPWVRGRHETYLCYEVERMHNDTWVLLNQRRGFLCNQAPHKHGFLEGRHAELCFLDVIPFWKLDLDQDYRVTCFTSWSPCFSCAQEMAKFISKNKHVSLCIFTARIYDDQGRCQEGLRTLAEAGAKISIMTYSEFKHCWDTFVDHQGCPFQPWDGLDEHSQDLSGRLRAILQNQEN
In short: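 Yellow fluorescence (Ex 488, Em 500-530) of Vif-coexpressing HeLa A3G-eYFP cells, scanned by Acumen cytometer, reports blocked A3G degradation. Cells plated at 700/well overnight at 37 deg C before compound addition, then a further overnight compound incubation at 37 deg C.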

[8] = tested on: Zika virus NS2B-NS3 protease; assay: Primary screen GU AMC qHTS for Zika virus inhibitors (AID 1347154); note: nearly all actives have a fitted effect of over 70% in size
In short: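 Unlinked Zika NS2B hydrophilic domain–NS3 protease complex at 25 nM in 10 mM Tris-HCl pH 8.0, 0.01% Tween 20, with an AMC peptide substrate. Fluorescence change (340/450 nm) over 15 min at room temperature, normalized to controls, fitted to 4-parameter Hill.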

[9] = biological target: Mitogen-activated protein kinase 10 (Mus musculus) (UniProt Q61831); assay: JNK3 AlphaScreen Assay (AID 530; active = well fitted curve in either direction with a large enough effect, not every such curve was filed as active;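 note: kinase came from lysate of stimulated human HepG2 cells; signal reports phosphorylation of biotinylated GST-cJun 1-79 at Ser73 with 10 µM ATP; series mostly up to about 57 µM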)
In short: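 Activity was read by AlphaScreen after JNK3-containing HepG2 lysate (cytokine pre-activated) phosphorylated biotinylated GST-cJun with 10 uM ATP at room temperature. Phospho-Ser73 cJun antibody with Protein-A acceptor beads provided detection.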

[10] = biological target: Cytochrome P450 2D6 (Homo sapiens) (UniProt P10635); assay: qHTS Assay for Inhibitors and Substrates of Cytochrome P450 2D6 (AID 891); note: nearly all actives have a fitted effect of over 60% in size; note: potency is the fitted concentration of half-maximal effect
Cytochrome P450 2D6 (Homo sapiens), sequence (P10635 whole entry, looked up): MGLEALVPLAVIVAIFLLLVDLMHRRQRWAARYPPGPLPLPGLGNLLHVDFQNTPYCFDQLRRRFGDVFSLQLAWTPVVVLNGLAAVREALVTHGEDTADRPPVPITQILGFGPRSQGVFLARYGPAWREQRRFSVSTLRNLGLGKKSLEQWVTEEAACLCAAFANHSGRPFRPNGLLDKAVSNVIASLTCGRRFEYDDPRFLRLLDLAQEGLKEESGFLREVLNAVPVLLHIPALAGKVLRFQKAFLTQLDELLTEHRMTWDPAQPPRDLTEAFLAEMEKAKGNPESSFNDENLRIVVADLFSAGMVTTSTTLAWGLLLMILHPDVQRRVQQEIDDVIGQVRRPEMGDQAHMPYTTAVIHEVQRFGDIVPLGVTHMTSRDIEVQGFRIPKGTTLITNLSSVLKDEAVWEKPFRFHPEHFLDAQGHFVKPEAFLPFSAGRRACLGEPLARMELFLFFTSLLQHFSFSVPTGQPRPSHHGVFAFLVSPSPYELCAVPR
In short: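 Luminescent read-out of luciferin formed by 5 nM human CYP2D6 demethylating 30 uM Luciferin-ME EGE (Km level) over 60 min at room temperature after NADPH regeneration addition. Data normalized to full inhibition by 1.43 uM quinidine.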

[11] = biological target: Cytochrome P450 2C9 (Homo sapiens) (UniProt P11712); assay: qHTS Assay for Inhibitors and Substrates of Cytochrome P450 2C9 (AID 883); note: nearly all actives have a fitted effect of over 60% in size
Cytochrome P450 2C9 (Homo sapiens), sequence (P11712 whole entry, looked up): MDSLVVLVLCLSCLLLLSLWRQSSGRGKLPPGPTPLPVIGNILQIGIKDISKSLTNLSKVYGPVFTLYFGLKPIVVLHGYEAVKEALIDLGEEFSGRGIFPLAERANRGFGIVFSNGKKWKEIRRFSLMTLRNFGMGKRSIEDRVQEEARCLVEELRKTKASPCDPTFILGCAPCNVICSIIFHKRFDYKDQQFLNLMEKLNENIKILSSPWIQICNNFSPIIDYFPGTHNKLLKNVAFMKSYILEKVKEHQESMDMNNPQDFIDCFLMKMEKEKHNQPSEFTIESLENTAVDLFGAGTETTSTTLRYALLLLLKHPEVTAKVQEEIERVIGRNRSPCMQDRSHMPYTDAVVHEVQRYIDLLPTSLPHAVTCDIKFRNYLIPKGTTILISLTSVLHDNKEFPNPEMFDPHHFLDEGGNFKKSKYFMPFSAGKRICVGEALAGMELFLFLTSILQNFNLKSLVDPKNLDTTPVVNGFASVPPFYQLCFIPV
In short: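 Signal: luciferase luminescence reporting luciferin produced by CYP2C9. Conditions: 10nM enzyme, Luciferin-H 100uM at KM, 25mM KPO4, 37C, 60 min NADPH-driven reaction. Reference: 57uM sulphaphenazole as 100% inhibition.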

[12] = biological target: Cytochrome P450 3A4 (Homo sapiens) (UniProt P08684); assay: qHTS Assay for Inhibitors and Substrates of Cytochrome P450 3A4 (AID 884); note: potency is the fitted concentration of half-maximal effect; nearly all actives have a fitted effect of over 50% in size
In short: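 Luminescent readout of luciferin produced by CYP3A4 (20 nM) dealkylation of Luciferin-PPXE, 25 uM (its KM). NADPH-driven reaction ran 60 min at RT after 10 min compound preincubation; data scaled to 57 uM ketoconazole as 100% inhibition.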

[13] = biological target: Cytochrome P450 2C19 (Homo sapiens) (UniProt P33261); assay: qHTS Assay for Inhibitors and Substrates of Cytochrome P450 2C19 (AID 899); note: nearly all actives have a fitted effect of over 60% in size
In short: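 Signal comes from luciferase acting on luciferin released by CYP2C19-mediated hydroxylation of Luciferin-H EGE, 10uM (KM). Assay mix: 5nM enzyme, 50mM KPO4; 60 min at 37C with NADPH regeneration. Data normalized against 57uM ketoconazole.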

Row | SMILES | Potency [1] | Potency [2] | Potency [3] | Potency [4] | Potency [5] | Potency [6] | Potency [7] | Potency [8] | Potency [9] | Potency [10] | Potency [11] | Potency [12] | Potency [13]
1 | Nc1nc(NCCc2ccc(O)cc2)nc2nc(-c3ccco3)nn12 | 31.6 µM (active) | > 46 µM | > 46 µM | inactive | inactive | inactive | inactive | inactive | – | – | – | – | –
2 | N[C@H](C(=O)O)[C@H](OCc1ccccc1)C(=O)O | 31.6 µM (active) | > 46 µM | > 46 µM | – | – | inactive | inactive | inactive | inactive | 7.94 µM (active) | – | – | –
3 | Cc1ccc(C(=O)Cn2c3c(sc2=N)CCCC3)cc1 | 1 µM (active) | > 46 µM | > 46 µM | inactive | inactive | – | inactive | inactive | inactive | inactive | inactive | 6.31 µM (active) | inactive
4 | N=C(C[C@@H](O)COc1ccccc1-c1ccccc1)N1CCCCC1 | – | > 46 µM | > 46 µM | – | – | inactive | inactive | inactive | inactive | – | – | – | –
5 | c1ccc2nc(C3=NCCN3)cnc2c1 | 0.398 µM (active) | > 46 µM | > 46 µM | – | – | inactive | inactive | inactive | inactive | – | – | – | –

Source: PubChem BioAssay (NCATS)
